# Measurements as given in PubChem BioAssay (Tox21).
# Unmarked numbers belong to inactive results. Records with an inconclusive call do not appear. Entries that show only a call come without a potency. Calls of active or inactive are those of the source. Calls follow the shape of the dose curve; as a rule, active = well fitted curve in the direction sought with a large enough effect in the repeat runs; inconclusive = weak or mixed curves; inactive = no such curve, though single readings can be large; an effect the other way counts as inactive or inconclusive.
# Key:
# [1] = Human pregnane X receptor (PXR) small molecule agonists, qHTS cell viability counter screen (AID 1346977); also: nearly all actives have a fitted effect of over 50% in size
# Summary of the method: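 Cytotoxicity counter screen run in the same wells as the PXR luciferase assay, using PXR-Luc HepG2 cells in charcoal-stripped serum medium. Viability: CellTiter-Fluor fluorescence after 24hr compound treatment.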
# [2] = Caspase-3/7 induction in HepG2 cells by small molecules, qHTS assay (AID 1346978); also: nearly all actives have a fitted effect of over 15% in size
# Summary of the method: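 Wild-type HepG2 cells (2,000/well) were settled 5 h at 37 C, 5% CO2, then exposed to compounds in DMSO for 17 h. Caspase-3/7 activity was read by luminescence 30 min after adding Caspase-Glo 3/7 reagent at room temperature.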
# [3] = Caspase-3/7 induction in CHO-K1 cells by small molecules, qHTS cell viability counter screen (AID 1346979); also: nearly all actives have a fitted effect of over 35% in size
# Summary of the method: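 Cytotoxicity counter screen run in parallel with the caspase-3/7 assay: CHO-K1 cells, 16hr compound treatment at 37C, then CellTiter-Fluor for 1hr before fluorescence reading.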
# [4] = Caspase-3/7 induction in CHO-K1 cells by small molecules, qHTS assay (AID 1346980); also: nearly all actives have a fitted effect of over 15% in size
# Summary of the method: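 Wild-type cells were seeded at 1,500 per well and settled 5 hr at 37 C, 5% CO2, then exposed to DMSO-dissolved compounds for 17 hr. Caspase-Glo 3/7 reagent was added, and luminescence was read after 30min at room temperature.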
# [5] = Caspase-3/7 induction in HepG2 cells by small molecules, qHTS cell viability counter screen (AID 1346981); also: series mostly up to about 92 µM; nearly all actives have a fitted effect of over 30% in size
# Summary of the method: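 Counter screen for cytotoxicity: HepG2 exposed 16 hr to compounds, then CellTiter-Fluor viability signal (fluorescence, 1 hr reagent incubation).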
# [6] = molecular target: Nuclear receptor subfamily 1 group I member 2 (Homo sapiens) (UniProt O75469); test: Human pregnane X receptor (PXR) small molecule agonists, qHTS assay (AID 1346982); also: nearly all actives have a fitted effect of over 35% in size; also: potency is read from the fitted curve at half-maximal effect
# Sequence of Nuclear receptor subfamily 1 group I member 2 (Homo sapiens) (O75469 whole entry, looked up): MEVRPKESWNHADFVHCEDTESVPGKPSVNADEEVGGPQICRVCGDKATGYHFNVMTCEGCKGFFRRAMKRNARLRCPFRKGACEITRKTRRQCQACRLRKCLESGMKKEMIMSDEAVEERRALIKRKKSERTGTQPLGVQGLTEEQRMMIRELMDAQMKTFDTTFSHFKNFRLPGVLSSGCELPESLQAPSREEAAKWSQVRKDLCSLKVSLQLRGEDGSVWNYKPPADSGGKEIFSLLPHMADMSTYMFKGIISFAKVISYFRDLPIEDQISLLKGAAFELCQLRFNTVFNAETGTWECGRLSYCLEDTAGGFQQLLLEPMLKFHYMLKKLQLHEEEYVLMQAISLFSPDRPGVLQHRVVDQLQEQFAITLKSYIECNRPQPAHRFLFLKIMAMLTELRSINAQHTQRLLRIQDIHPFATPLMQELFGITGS
# Summary of the method: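 Luminescence (ONE-Glo, 30 min RT) after 24 hr compound exposure of PXR-Luc HepG2 cells; cells rested 5 hr post-plating in 5% charcoal-stripped FBS medium.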
# [7] = molecular target: Cytochrome P450 2D6 (Homo sapiens) (UniProt P10635); test: Cytochrome P450 Family 2 Subfamily D Member 6 (CYP2D6) small molecule antagonists: luciferase reporter qHTS assay (AID 1671196); also: series mostly up to about 120 µM; nearly all actives have a fitted effect of over 50% in size
# Sequence of Cytochrome P450 2D6 (Homo sapiens) (P10635 whole entry, looked up): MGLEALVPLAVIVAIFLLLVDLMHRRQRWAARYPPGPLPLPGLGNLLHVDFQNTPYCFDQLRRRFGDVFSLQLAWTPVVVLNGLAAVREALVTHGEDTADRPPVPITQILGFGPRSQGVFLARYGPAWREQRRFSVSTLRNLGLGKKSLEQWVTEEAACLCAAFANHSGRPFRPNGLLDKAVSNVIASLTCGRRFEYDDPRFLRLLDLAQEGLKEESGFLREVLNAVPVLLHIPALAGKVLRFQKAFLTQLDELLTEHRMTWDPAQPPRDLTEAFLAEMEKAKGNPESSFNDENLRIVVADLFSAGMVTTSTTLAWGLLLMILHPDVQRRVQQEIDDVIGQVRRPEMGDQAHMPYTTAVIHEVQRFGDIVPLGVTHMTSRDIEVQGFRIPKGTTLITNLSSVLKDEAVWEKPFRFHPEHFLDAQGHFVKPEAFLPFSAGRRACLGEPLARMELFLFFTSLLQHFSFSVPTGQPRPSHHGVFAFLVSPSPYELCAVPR
# Summary of the method: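 Inhibition of CYP2D6 was gauged by loss of luminescence, since light produced tracks the luciferin generated from a proluciferin substrate. A 10 min room-temperature preincubation preceded 1 h NADPH-supported turnover.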
# [8] = molecular target: Nuclear receptor subfamily 1 group I member 2 (Rattus norvegicus) (UniProt Q9R1A7); test: Rat pregnane X receptor (rPXR) activation by small molecules, qHTS assay (AID 1346983); details: rPXR luciferase reporter cells, One-Glo luminescence, 24 h; max activation: active compounds read high; also: nearly all actives have a fitted effect of over 20% in size
# Sequence of Nuclear receptor subfamily 1 group I member 2 (Rattus norvegicus) (Q9R1A7 whole entry, looked up): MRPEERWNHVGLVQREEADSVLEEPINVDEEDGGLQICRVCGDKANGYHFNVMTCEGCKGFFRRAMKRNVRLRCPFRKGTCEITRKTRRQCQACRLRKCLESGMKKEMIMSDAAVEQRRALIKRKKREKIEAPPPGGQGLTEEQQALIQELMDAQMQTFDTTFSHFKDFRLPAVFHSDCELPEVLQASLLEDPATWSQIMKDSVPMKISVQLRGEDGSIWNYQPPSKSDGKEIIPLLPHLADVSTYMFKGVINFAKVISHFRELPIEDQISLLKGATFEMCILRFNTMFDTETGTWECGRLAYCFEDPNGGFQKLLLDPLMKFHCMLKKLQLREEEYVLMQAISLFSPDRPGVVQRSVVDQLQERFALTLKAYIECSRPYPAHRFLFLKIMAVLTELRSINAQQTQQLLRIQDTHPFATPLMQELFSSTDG
# Summary of the method: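 Cell-based rPXR luciferase reporter assay, 2,000 cells per well, rested 5hr at 37 C before compound addition in DMSO, then 24 hr at 37 C. One-Glo reagent was added and luminescence read after 30 min at room temperature.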
# [9] = molecular target: Nuclear receptor subfamily 1 group I member 2 (Homo sapiens) (UniProt O75469); test: Human pregnane X receptor (PXR) activation by small molecules, qHTS assay (AID 1346985); also: nearly all actives have a fitted effect of over 40% in size
# Summary of the method: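 DPX-2 cells (HepG2 co-transfected with a PXR response element and a CYP3A4-promoter luciferase construct) were seeded at 2,000 per well, rested 5 hr at 37C, then exposed to DMSO-dissolved compounds for 24 hr. Activation was read as luciferase luminescence.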
compound,measurement,setting,value
COCCOCC(OC)OC,Potency,[1],inactive
same,outcome,[2],inactive
same,Potency,[3],inactive
same,outcome,[4],inactive
same,Potency,[5],inactive
same,Potency,[6],inactive
same,Potency,[7],inactive
Cc1cc(C)c(N=Nc2c(O)c(S(=O)(=O)O)cc3cc(S(=O)(=O)O)ccc23)cc1C,"activity change, negative = cytotoxicity",[1],-25% [at 8.39 µM]
same,caspase activation,[2],-0.299% [at 8.39 µM]
same,"activity change, negative = cytotoxicity",[3],-8.22% [at 8.39 µM]
same,caspase-3/7 activation,[4],-0.604% [at 8.39 µM]
same,"activity change, negative = cytotoxicity",[5],-13.8% [at 8.39 µM]
same,activation,[6],-9.92% [at 8.39 µM]
same,"activity change, negative = inhibition",[7],-11.1% [at 10.5 µM]
CC(=O)NC(=O)c1ccccc1O,Potency,[1],inactive
same,outcome,[2],inactive
same,Potency,[3],inactive
same,outcome,[4],inactive
same,Potency,[5],inactive
same,Potency,[6],inactive
same,max activation,[8],-2.9%
same,Potency,[9],inactive
same,Potency,[7],inactive
CCCCOCCOC(=O)CCCCCCCCC(=O)OCCOCCCC,Potency,[1],inactive
same,outcome,[2],inactive
same,Potency,[3],inactive
same,outcome,[4],inactive
same,Potency,[5],inactive
same,Potency,[6],inactive
same,Potency,[7],inactive
O=CN(CCO)CCO,Potency,[1],inactive
same,outcome,[2],inactive
same,Potency,[3],inactive
same,outcome,[4],inactive
same,Potency,[5],inactive
same,Potency,[6],inactive
same,Potency,[7],inactive
CNC(=O)Nc1ccc(Cl)c(Cl)c1,Potency,[1],inactive
same,outcome,[2],inactive
same,Potency,[3],inactive
same,outcome,[4],inactive
same,Potency,[5],inactive
same,Potency,[6],34.4 µM (active)
same,Potency,[7],inactive
CC(C)=CCC/C(C)=C/C#N,Potency,[1],inactive
same,outcome,[2],inactive
same,Potency,[3],inactive
same,outcome,[4],inactive
same,Potency,[5],inactive
same,Potency,[6],inactive
same,Potency,[7],inactive
O=S(=O)(O)c1cc(O)c(O)c(S(=O)(=O)O)c1,Potency,[1],inactive
same,outcome,[2],inactive
same,Potency,[3],inactive
same,outcome,[4],inactive
same,Potency,[5],inactive
same,Potency,[6],inactive
same,Potency,[7],inactive
CC(=O)OCC(=O)[C@@]1(O)[C@H](C)C[C@H]2[C@@H]3CCC4=CC(=O)C=C[C@]4(C)[C@@]3(F)[C@@H](O)C[C@@]21C,Potency,[1],inactive
same,outcome,[2],inactive
same,Potency,[3],inactive
same,outcome,[4],inactive
same,Potency,[5],inactive
same,Potency,[6],inactive
same,Potency,[9],inactive
same,Potency,[7],inactive
CC(C)(C)C(=O)c1ccccc1,Potency,[1],inactive
same,outcome,[2],inactive
same,Potency,[3],inactive
same,outcome,[4],inactive
same,Potency,[5],inactive
same,Potency,[6],inactive
same,Potency,[7],inactive
CC1=NS(=O)(=O)c2cc(Cl)ccc2N1,Potency,[1],inactive
same,outcome,[2],inactive
same,Potency,[3],inactive
same,outcome,[4],inactive
same,Potency,[5],inactive
same,Potency,[6],inactive
same,Potency,[7],inactive
CCN[C@H]1C[C@H](C)S(=O)(=O)c2sc(S(N)(=O)=O)cc21,Potency,[1],inactive
same,outcome,[2],inactive
same,Potency,[3],inactive
same,outcome,[4],inactive
same,Potency,[5],inactive
same,Potency,[6],inactive
same,max activation,[8],0.198%
same,Potency,[9],inactive
same,Potency,[7],inactive
CC(C)C1CCC(O)CC1 (stereo not given),Potency,[1],inactive
same,outcome,[2],inactive
same,Potency,[3],inactive
same,outcome,[4],inactive
same,Potency,[5],inactive
same,Potency,[6],inactive
same,Potency,[7],inactive
O=C(c1ccccc1)C1(O)CCCCC1,Potency,[1],inactive
same,outcome,[2],inactive
same,Potency,[3],inactive
same,outcome,[4],inactive
same,Potency,[5],inactive
same,Potency,[6],inactive
same,Potency,[7],inactive
CCCO[Si](OCCC)(OCCC)OCCC,Potency,[1],inactive
same,outcome,[2],inactive
same,Potency,[3],inactive
same,outcome,[4],inactive
same,Potency,[5],inactive
same,Potency,[6],inactive
same,Potency,[7],inactive
Cc1ccc(C(=O)c2ccc(CC(=O)O)n2C)cc1,Potency,[1],inactive
same,outcome,[2],inactive
same,Potency,[3],inactive
same,outcome,[4],inactive
same,Potency,[5],inactive
same,Potency,[6],inactive
same,max activation,[8],-1.99%
same,Potency,[9],inactive
same,Potency,[7],inactive
CC1OC1C1CCC2(C)OC2C1 (stereo not given),Potency,[1],inactive
same,outcome,[2],inactive
same,Potency,[3],inactive
same,outcome,[4],inactive
same,Potency,[5],inactive
same,Potency,[6],inactive
same,Potency,[7],inactive
CCOC(=O)c1ccccc1,Potency,[1],inactive
same,outcome,[2],inactive
same,Potency,[3],inactive
same,outcome,[4],inactive
same,Potency,[5],inactive
same,Potency,[6],inactive
same,Potency,[7],inactive
CCC(C(=O)NC(=O)NC(C)=O)c1ccccc1 (stereo not given),Potency,[1],inactive
same,outcome,[2],inactive
same,Potency,[3],inactive
same,outcome,[4],inactive
same,Potency,[5],inactive
same,Potency,[6],inactive
same,Potency,[7],inactive
c1ccc(Cc2ccccc2)cc1,Potency,[1],inactive
same,outcome,[2],inactive
same,Potency,[3],inactive
same,outcome,[4],inactive
same,Potency,[5],inactive
same,Potency,[6],inactive
same,Potency,[7],inactive
CC(C)(C)c1ccc(-c2ccc(C(C)(C)C)cc2)cc1,Potency,[1],inactive
same,outcome,[2],inactive
same,Potency,[3],inactive
same,outcome,[4],inactive
same,Potency,[5],inactive
same,Potency,[6],inactive
same,Potency,[7],inactive
COc1cccc(OC)c1C(=O)N[C@@H]1C(=O)N2[C@@H]1SC(C)(C)[C@@H]2C(=O)O,Potency,[1],inactive
same,outcome,[2],inactive
same,Potency,[3],inactive
same,outcome,[4],inactive
same,Potency,[5],inactive
same,Potency,[6],inactive
same,max activation,[8],-1.79%
same,Potency,[9],inactive
same,Potency,[7],inactive
C=C(C)C(=O)OCCOCCOCCOCCOC(=O)C(=C)C,Potency,[1],inactive
same,outcome,[2],inactive
same,Potency,[3],inactive
same,outcome,[4],inactive
same,Potency,[5],inactive
same,Potency,[6],inactive
same,Potency,[7],inactive
Nc1ccn([C@@H]2O[C@H](CO)[C@@H](O)C2O)c(=O)n1 (stereo not given in full),Potency,[1],inactive
same,outcome,[2],inactive
same,Potency,[3],inactive
same,outcome,[4],inactive
same,Potency,[5],inactive
same,Potency,[6],inactive
same,max activation,[8],-0.294%
same,Potency,[9],inactive
same,Potency,[7],inactive
OCCc1ccccn1,Potency,[1],inactive
same,outcome,[2],inactive
same,Potency,[3],inactive
same,outcome,[4],inactive
same,Potency,[5],inactive
same,Potency,[6],inactive
same,Potency,[7],inactive
CC[C@H]1OC(=O)[C@H](C)[C@@H](O[C@H]2C[C@@](C)(OC)[C@@H](O)[C@H](C)O2)[C@H](C)[C@@H](O[C@@H]2O[C@H](C)C[C@H](N(C)C)[C@H]2O)[C@](C)(OC)C[C@@H](C)C(=O)[C@H](C)[C@@H](O)[C@]1(C)O,Potency,[1],inactive
same,outcome,[2],inactive
same,Potency,[3],inactive
same,outcome,[4],inactive
same,Potency,[5],inactive
same,Potency,[6],inactive
same,max activation,[8],-0.482%
same,Potency,[9],inactive
same,Potency,[7],inactive
